Values joined by “and” are separate entries in the source; they are usually repeats but may differ in a detail not shown here. Equal values may be shown once. About 2,000 (36%) of roughly 5,500 compounds were called active. Inconclusive results (about 18%) are left out. Rule as the data show it: active = normalized growth mostly below about 0.91 (no sharp cut-off); inconclusive = no clear call, values can overlap the other calls; inactive = mostly above about 0.92. The list shows a part of the results.
Test: chemical genetic growth profiling, strain panel (AID 1159580);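 also: tested at 20 µM; growth read once vehicle control cultures reached saturation at 30 °C; 1 = growth at the plate median or of vehicle wells; lower values mean less growth of the strain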
Settings: S. cerevisiae deletion strains, growth OD
[1] = locus YAL040C, strain CLN3, hits give low values
[2] = locus YCL061C, strain MRC1 (second series), hits give low values
[3] = locus YDR150W, strain NUM1, hits give low values
[4] = locus YDR363W, strain ESC2, hits give low values
[5] = locus YER002W, strain NOP16, hits give low values
[6] = locus YGR078C, strain PAC10, hits give low values
[7] = locus YMR307W, strain GAS1, hits give low values
[8] = locus YNL153C, strain GIM3, hits give low values
[9] = locus YNL175C, strain NOP13, hits give low values
[10] = locus YNL197C, strain WHI3, hits give low values
[11] = locus YNL224C, strain SQS1, hits give low values
[12] = locus YOR083W, strain WHI5 (second series), hits give low values
[13] = locus YJR075W, strain HOC1, hits give low values

Measured: normalized growth

N[C@@H](CCC(=O)N[C@H](CSN=O)C(=O)NCC(=O)O)C(=O)O
inactive: [1] 1 | [2] 1.01 | [3] 1 | [4] 1.05 | [5] 1 | [6] 1.02 | [7] 0.996 | [8] 1.01 | [9] 1.01 | [10] 1 | [11] 1 | [12] 1.01 | locus YPL055C, strain LGE1, hits give low values 1.02 | locus YPL241C, strain CIN2, hits give low values 0.995

CCn1ccnc1CC1COc2ccccc2O1 (configuration not stated)
inactive: [1] 1.02 | [2] 1 | [3] 1 | [4] 0.993 | [5] 1.01 | locus YGR229C, strain SMI1, hits give low values 0.993 | [13] 1 | [7] 0.996 | locus YNL128W, strain TEP1, hits give low values 1.01 | [9] 0.997 | [10] 0.996 | [11] 1.01 | [12] 1.07

COc1c2c(cc3c1OCO3)CCN(C)C2
inactive: locus YAL021C, strain ccr4, hits give low values 0.987 | locus YAL026C, strain drs2, hits give low values 1.01 | locus YAL030W, strain snc1, hits give low values 1.01 | locus YBL061C, strain skt5, hits give low values 1.02 | locus YBR009C, strain hhf1, hits give low values 1.02 | locus YBR021W, strain FUR4, hits give low values 0.988 | locus YBR023C, strain chs3, hits give low values 1.01 | locus YBR171W, strain sec66, hits give low values 1.03 | locus YBR229C, strain ROT2, hits give low values 1.01 | locus YBR231C, strain swc5, hits give low values 1.01 | locus YBR279W, strain paf1, hits give low values 1 | locus YCL011C, strain gbp2, hits give low values 1.01 | locus YCL016C, strain dcc1, hits give low values 1.01 | locus YCL029C, strain bik1, hits give low values 1 | locus YCL061C, strain MRC1, hits give low values 1.02 | locus YCL069W, strain vba3, hits give low values 1 | locus YCR088W, strain abp1, hits give low values 1.01 | locus YDL005C, strain med2, hits give low values 1.02 | locus YDL035C, strain GPR1, hits give low values 1.02 | locus YDL040C, strain nat1, hits give low values 0.996 | locus YDL074C, strain BRE1, hits give low values 1.01 | locus YDL101C, strain DUN1, hits give low values 1.02 | locus YDL185W, strain tfp1, hits give low values 0.995 | locus YDL192W, strain arf1, hits give low values 1.01 | locus YDR001C, strain nth1, hits give low values 1.01 | locus YDR069C, strain doa4, hits give low values 1.02 | locus YDR101C, strain arx1, hits give low values 1 | locus YDR137W, strain rgp1, hits give low values 1.01 | locus YDR159W, strain sac3, hits give low values 1.01 | locus YDR162C, strain NBP2, hits give low values 1.01 | locus YDR195W, strain ref2 0.999 | locus YDR297W, strain sur2, hits give low values 0.999 | locus YDR318W, strain mcm21, hits give low values 1 | locus YDR334W, strain swr1, hits give low values 1.02 | locus YDR335W, strain msn5, hits give low values 0.998 | locus YDR388W, hits give low values 1 | locus YDR392W, strain spt3, hits give low values 0.991 | locus YDR502C, strain sam2, hits give low values 1 | locus YEL003W, strain gim4, hits give low values 1.01 | locus YEL037C, strain rad23, hits give low values 1 | locus YEL061C, strain CIN8 (second series), hits give low values 1 | locus YEL061C, strain CIN8, hits give low values 1.01 | locus YER015W, strain faa2, hits give low values 1.01 | locus YER016W, strain bim1, hits give low values 1.02 | locus YER110C, hits give low values 0.996 | locus YER111C, strain swi4, hits give low values 1.01 | locus YER155C, strain BEM2 (second series), hits give low values 1.02 | locus YER155C, strain BEM2, hits give low values 1.01 | locus YER167W, strain BCK2, hits give low values 1 | locus YFR010W, strain ubp6, hits give low values 1.02 | locus YGL078C, strain dbp3, hits give low values 1 | locus YGL086W, strain mad1, hits give low values 1.02 | locus YGL167C, strain pmr1, hits give low values 1.02 | locus YGL173C, strain kem1, hits give low values 1.02 | locus YGL227W, strain vid30, hits give low values 1.01 | locus YGL240W, strain doc1, hits give low values 1.02 | locus YGL248W, strain PDE1, hits give low values 1.01 | locus YGL253W, strain hxk2, hits give low values 1.01 | [6] 1.01 | locus YGR135W, strain pre9, hits give low values 0.992 | locus YGR252W, strain gcn5, hits give low values 0.986 | locus YHR013C, strain ard1, hits give low values 1.01 | locus YHR027C, strain rpn1, hits give low values 1.02 | locus YHR030C, strain SLT2, hits give low values 1 and 1.06 | locus YHR079C, strain IRE1 (second series), hits give low values 1.02 | locus YHR079C, strain IRE1, hits give low values 1.05 | locus YHR094C, strain hxt1, hits give low values 0.994 | locus YHR129C, strain ARP1, hits give low values 1 | locus YHR142W, strain chs7, hits give low values 0.991 | locus YHR200W, strain rpn10, hits give low values 0.975 | locus YIL066C, strain RNR3, hits give low values 1.01 | locus YIL073C, strain SPO22, hits give low values 1.01 | locus YIL125W, strain kgd1, hits give low values 1 | locus YIR030C, strain dcg1, hits give low values 0.997 | locus YJL092W, strain hpr5, hits give low values 1.01 | locus YJL095W, strain BCK1 (second series), hits give low values 1.01 | locus YJL095W, strain BCK1, hits give low values 0.996 and 1.04 | locus YJL115W, strain asf1, hits give low values 1.01 | locus YJL129C, strain trk1, hits give low values 1.03 | locus YJL134W, strain LCB3, hits give low values 0.998 | locus YJL154C, strain vps35, hits give low values 0.998 | locus YJL164C, strain tpk1, hits give low values 0.992 | locus YJL166W, strain qcr8, hits give low values 0.999 | locus YJL168C, strain set2, hits give low values 1 | locus YJL187C, strain SWE1 (second series), hits give low values 1.01 | locus YJL187C, strain SWE1, hits give low values 1.01 | locus YJR043C, strain POL32, hits give low values 1.02 | locus YJR066W, strain TOR1, hits give low values 0.976 | [13] 1.01 | locus YKL009W, strain mrt4, hits give low values 1.02 | locus YKL068W, hits give low values 0.992 | locus YKL085W, strain MDH1 (second series), hits give low values 0.999 | locus YKL085W, strain MDH1, hits give low values 0.999 | locus YKL160W, strain elf1, hits give low values 0.992 | locus YKL190W, strain CNB1, hits give low values 1.01 | locus YKR001C, strain vps1, hits give low values 0.964 | locus YKR026C, strain gcn3, hits give low values 1.01 | locus YKR091W, strain srl3, hits give low values 0.998 | locus YLL001W, strain dnm1, hits give low values 0.991 | locus YLL026W, hits give low values 1.01 | locus YLL041C, strain sdh2, hits give low values 1.01 | locus YLR027C, strain aat2, hits give low values 1.02 | locus YLR039C, strain RIC1, hits give low values 1.02 | locus YLR058C, strain SHM2, hits give low values 1.01 | locus YLR102C, strain apc9, hits give low values 0.997 | locus YLR113W, strain HOG1, hits give low values 1.04 | locus YLR221C, strain rsa3, hits give low values 1.03 | locus YLR258W, strain gsy2, hits give low values 0.999 | locus YLR262C, strain YPT6 (second series), hits give low values 0.987 | locus YLR262C, strain YPT6, hits give low values 1.01 | locus YLR268W, strain sec22, hits give low values 1.01 | locus YLR320W, strain mms22, hits give low values 1.02 | locus YLR330W, strain CHS5, hits give low values 1.01 | locus YLR342W, strain FKS1 (second series), hits give low values 1.01 | locus YLR342W, strain FKS1, hits give low values 1 | locus YLR357W, strain rsc2, hits give low values 1.01 | locus YLR370C, strain arc18, hits give low values 1.01 | locus YLR371W, strain rom2, hits give low values 1 | locus YLR384C, strain iki3, hits give low values 1.02 | locus YLR418C, strain cdc73, hits give low values 0.957 | locus YML016C, strain PPZ1, hits give low values 0.986 | locus YML032C, strain rad52, hits give low values 0.982 | locus YML120C, strain ndi1, hits give low values 1 | locus YML124C, strain tub3, hits give low values 0.99 | locus YMR058W, strain fet3, hits give low values 1.02 | locus YMR078C, strain ctf18, hits give low values 0.996 | locus YMR125W, strain sto1, hits give low values 1 | locus YMR129W, hits give low values 1.01 | locus YMR205C, strain PFK2, hits give low values 0.996 | locus YMR223W, strain ubp8, hits give low values 0.992 | locus YMR231W, strain pep5, hits give low values 0.987 | locus YMR263W, strain SAP30, hits give low values 1.02 | [7] 1.02 | locus YNL067W, strain RPL9B, hits give low values 1.01 | locus YNL071W, strain lat1, hits give low values 1 | [8] 1 | locus YNL183C, strain NPR1, hits give low values 0.985 | locus YNL209W, strain ssb2, hits give low values 1 | locus YNL233W, strain BNI4, hits give low values 1.01 | locus YNL248C, strain rpa49, hits give low values 1.02 | locus YNL250W, strain rad50, hits give low values 0.993 | locus YNL271C, strain bni1, hits give low values 1.01 | locus YNL298W, strain CLA4, hits give low values 0.984 | locus YNL307C, strain MCK1, hits give low values 1 | locus YNL322C, strain KRE1 (second series), hits give low values 1.02 | locus YNL322C, strain KRE1, hits give low values 1.01 | locus YNR049C, strain mso1, hits give low values 1.01 | locus YNR052C, strain pop2, hits give low values 1.01 | locus YOL012C, strain htz1 0.662 | locus YOL147C, strain pex11, hits give low values 0.979 | locus YOR001W, strain rrp6, hits give low values 1.04 | locus YOR061W, strain CKA2, hits give low values 1.01 | locus YOR069W, strain VPS5, hits give low values 1.01 | locus YOR070C, strain gyp1, hits give low values 1.02 | locus YOR080W, strain dia2, hits give low values 1.01 | locus YOR083W, strain WHI5, hits give low values 0.991 | locus YOR106W, strain vam3, hits give low values 1.02 | locus YOR136W, strain idh2, hits give low values 1.02 | locus YOR144C, strain elg1, hits give low values 0.985 | locus YOR184W, strain ser1, hits give low values 1.04 | locus YOR231W, strain MKK1, hits give low values 1.04 | locus YOR265W, strain rbl2, hits give low values 1.01 | locus YOR270C, strain vph1, hits give low values 1.01 | locus YOR290C, strain snf2, hits give low values 0.981 | locus YOR316C, strain cot1, hits give low values 0.991 | locus YPL051W, strain arl3, hits give low values 1.01 | locus YPL078C, strain atp4, hits give low values 0.981 | locus YPL106C, strain sse1, hits give low values 0.996 | locus YPL240C, strain hsp82, hits give low values 1.01 | locus YPL256C, strain CLN2, hits give low values 1.06 | locus YPR119W, strain clb2, hits give low values 1 | locus YPR141C, strain kar3, hits give low values 0.991 | locus YPR163C, strain tif3, hits give low values 0.995 | locus YPR167C, strain met16, hits give low values 0.996 | strain wtn01, hits give low values 0.997
